Activity calls are given as the source filed them. How the calls were made is not given here.
Assay: Brca1-Bard1 BiLC signal decrease – luminescence, single concentration, counter-screen for Mdm2/MdmX interaction inhibitor project, confirmation (AID 504668)
Conditions: Brca1/Bard1 bimolecular luciferase complementation counterscreen, at 8 µM, hits give high values

Row | Structure (SMILES) | inhibition
1 | CN(Cc1ccccc1)C(=O)c1ccc(NC(=O)C2CCN(C(=O)OC(C)(C)C)CC2)cc1 | 31.6% (active)
2 | CCCC(=O)NC(c1ccco1)c1cc(Cl)c2cccnc2c1O (configuration not stated) | 23.3% (active)
3 | CN(C(=O)c1ccc(S(=O)(=O)c2cccc(Cl)c2)c([N+](=O)[O-])c1)C1CCCCC1 | 28.9% (active)
4 | Cc1nc(NC(=O)/C=C/c2ccccc2)n[nH]1 | 32.9% (active)
5 | Oc1ccc(N=Nc2ccc3c(c2)OCCO3)c2ncccc12 | 26.2% (active)
6 | CN1C(=O)/C(=C\c2cc(N=Nc3ccccc3)ccc2O)SC1=S | 34.4% (active)
7 | CCCCC(=O)NC(c1cccs1)c1cc(Cl)c2cccnc2c1O (configuration not stated) | 28.5% (active)
8 | Cc1ccc(NC(=O)c2cc3ccccc3oc2=O)cc1S(=O)(=O)N(C)C | 25.9% (active)
9 | COc1ccccc1N(CC(=O)N/N=C/c1c(O)ccc2ccccc12)S(C)(=O)=O | 26.2% (active)
10 | CCCOc1ccc(C(=O)C(CN2CCOCC2)c2ccccc2)cc1 (configuration not stated) | 25.6% (active)
11 | Cn1cccc1-c1cc(C(=O)N/N=C/c2cc(Br)ccc2O)[nH]n1 | 25.9% (active)
12 | Cc1ccn2c(Nc3ccccc3C)c(-c3ccccn3)nc2c1 | 31.7% (active)
